In PubChem BioAssay (NCI):
About 83,000 compounds went through this panel and 20% of them were active in at least one assay; those are over-represented in the sample as a whole.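 Growth was measured after 48 h exposure to one concentration of compound in 96-well plates. Values under 10 count as active.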 Active and inactive are the calls of the source.

What was measured:
Test in all cases: NCI-60 one-dose screen, 48 h (100 = growth as untreated, 0 = no growth, -100 = all killed)
Conditions in all cases: 10 µM
[1] = tested on: NCI-H23 lung
[2] = tested on: NCI-H226 lung
[3] = tested on: NCI-H322M lung
[4] = tested on: HOP-62 NSCLC
[5] = tested on: NCI-H460 lung
[6] = tested on: NCI-H522 lung
[7] = tested on: A549/ATCC NSCLC
[8] = tested on: 786-0 renal
[9] = tested on: COLO 205 colon
[10] = tested on: DU-145 prostate
[11] = tested on: K-562 leukemia
[12] = tested on: MALME-3M melanoma
[13] = tested on: MDA-MB-231 breast
[14] = tested on: SF-268 CNS
[15] = tested on: SF-295 CNS
[16] = tested on: SF-539 CNS
[17] = tested on: UACC-257 melanoma
[18] = tested on: M14 melanoma
[19] = tested on: HCT-15 colon
[20] = tested on: RXF 393 renal

Measured: growth

CCN(CC)CCC(CNc1c(C)cnc2cc(Cl)ccc12)c1ccc(Cl)c(Cl)c1 (centres undefined)
active: [9] -56.5% | [11] 1.52% | [12] -52% | [17] -49.6% | [18] -64.5%
inactive: [1] 63.7% | [2] 85.9% | [3] 51.8% | [4] 68.8% | [5] 63.8% | [6] 49.2% | [7] 64.1% | [8] 60.2% | [10] 73.8% | [13] 25.5% | [14] 71.8% | [15] 65.4% | [16] 20.9% | [19] 32.3%

COc1cc(-c2nc(-c3nnc(-c4ccc(F)c(Cl)c4)o3)c3ccccn23)cc(OC)c1OC
active: [4] -65.6% | [5] 7.43% | [6] 5.92%
inactive: [1] 70.1% | [2] 15.3% | [3] 54.5% | [7] 23.7% | [8] 45.5% | [9] 43.7% | [10] 41% | [11] 52.6% | [12] 13.4% | [13] 57.3% | [20] 40.4% | [15] 37.3% | [16] 37% | [17] 40.3% | [18] 70% | [19] 55.4%

CCC1(C(C)C)NC(=O)NC1=O (centres undefined)
inactive: [1] 99.1% | [2] 96.4% | [3] 110% | [4] 96% | [5] 110% | [6] 101% | [7] 96.1% | [8] 97.7% | [9] 115% | [10] 104% | [11] 88.3% | [12] 104% | [13] 100% | [14] 102% | [15] 97.6% | [16] 101% | [17] 92.4% | [18] 107% | [19] 105%

Oc1[nH]c2cc(Cl)ccc2c1/C=c1/ccc2c(c1)N=C(c1cc(F)cc(F)c1)N=2
inactive: [1] 28.3% | [2] 55.1% | [3] 49.1% | [4] 25.3% | [7] 37.9% | [8] 36.7% | [11] 10.3% | [12] 51.4% | [13] 66.7% | [15] 13.5% | [17] 55.6% | [19] 37.3%
active: [5] 6.1% | [6] -3.39% | [9] -0.0984% | [10] -8.59% | [20] 1.45% | [16] 3.76% | [18] -9.94%

COc1cc(/C=C2\Oc3cc(OCC(=O)c4ccccc4)ccc3C2=O)cc(OC)c1OC
inactive: [1] 105% | [2] 104% | [3] 126% | [5] 93% | [6] 105% | [7] 118% | [9] 146% | [10] 94.9% | [11] 105% | [12] 114% | [13] 95.6% | [14] 105% | [15] 91.5% | [16] 121% | [17] 132% | [18] 125% | [19] 103%
active: [4] 2.36% | [8] -45.9%

COc1cc(/C(=C2/O[C@@H]([C@H]3COC(C)(C)O3)[C@H]3OC(C)(C)O[C@@H]23)c2ccc3ccccc3c2)cc(OC)c1OC
inactive: [1] 46.2% | [2] 66.9% | [3] 55.1% | [4] 48% | [5] 43.4% | [9] 66.9% | [11] 28.1% | [13] 13.6% | [15] 46.6% | [16] 26.4% | [17] 45.9% | [18] 62.8% | [19] 59.7%
active: [6] 8.05% | [7] -9.4% | [8] -1.42% | [10] 2.86% | [12] -25.4% | [14] -16.9%

COc1ccc(-c2nc3ncccn3c2-c2nnc(-c3ccc(F)cc3)o2)cc1
inactive: [1] 98.2% | [2] 96.7% | [3] 101% | [4] 106% | [5] 101% | [6] 106% | [7] 104% | [8] 101% | [9] 113% | [10] 106% | [11] 87.7% | [12] 122% | [13] 88.9% | [20] 111% | [15] 97.1% | [16] 94.5% | [17] 105% | [18] 110% | [19] 93.8%

O=C(C[n+]1ccccc1)c1ccc2ccccc2c1
inactive: [1] 88.1% | [2] 96.4% | [3] 95.2% | [4] 89.1% | [5] 104% | [6] 103% | [7] 96.7% | [8] 87.6% | [9] 102% | [10] 87.9% | [11] 86.6% | [12] 92.4% | [13] 95.2% | [14] 103% | [15] 88.2% | [16] 97.3% | [17] 92.6% | [18] 94% | [19] 109%

COc1cc(/C=N/NC(=O)c2ccccc2Nc2ccnc(C(F)(F)F)c2)ccc1O
inactive: [1] 91.8% | [2] 238% | [3] 130% | [4] 110% | [5] 108% | [6] 102% | [7] 66.9% | [8] 106% | [9] 115% | [10] 130% | [11] 90.4% | [12] 121% | [13] 112% | [14] 105% | [15] 114% | [16] 112% | [17] 126% | [18] 89.7% | [19] 106%

CCCCCCCCCCCCC1C/C=C\CCCC(=O)O1 (centres undefined)
inactive: [1] 91.1% | [2] 167% | [3] 108% | [4] 106% | [5] 109% | [6] 98.1% | [7] 80.7% | [8] 98.4% | [9] 113% | [10] 130% | [11] 101% | [12] 107% | [13] 119% | [14] 103% | [15] 103% | [16] 107% | [17] 118% | [18] 100% | [19] 97.2%

COc1ccc2nc3ccccc3c(NCCNCC(C)O)c2c1 (centres undefined)
active: [1] -2.17% | [2] -4.19% | [3] -3.32% | [4] -13.6% | [5] -10.8% | [6] -26.5% | [7] -36.4% | [8] 0.024% | [9] -27.5% | [10] 9.52% | [11] 9.22% | [12] -13.7% | [13] -28.2% | [14] 8.57% | [15] 7.81% | [16] 6.66% | [17] 7.95%
inactive: [18] 11.3% | [19] 23.1%

CCN(CC)CCNc1ccc(CO)c2oc3cc(Cl)ccc3c(=O)c12
active: [17] -0.905%
inactive: [1] 87.2% | [2] 95.7% | [3] 97.4% | [4] 88.4% | [5] 88.2% | [6] 77.9% | [7] 90.4% | [8] 76% | [9] 68.4% | [10] 108% | [11] 81.8% | [12] 112% | [13] 83.7% | [20] 73.3% | [15] 97.9% | [16] 88.8% | [18] 60.3% | [19] 81%

COC(=O)c1ccc(=O)oc1
inactive: [1] 93% | [2] 101% | [3] 106% | [4] 96.1% | [5] 110% | [6] 99.9% | [7] 101% | [8] 99.4% | [9] 119% | [10] 114% | [11] 86.8% | [12] 101% | [13] 98.1% | [14] 104% | [15] 102% | [16] 95.8% | [17] 100% | [18] 101% | [19] 97.8%

COc1cc(-c2nnc(-c3c(-c4ccc(F)cc4)nc4ccccn34)o2)cc(OC)c1OC
active: [6] 4.71%
inactive: [1] 80.8% | [2] 53.7% | [3] 91.8% | [4] 62.9% | [5] 52.5% | [7] 70.7% | [8] 64.7% | [9] 107% | [10] 77% | [11] 98.8% | [12] 105% | [13] 64.6% | [20] 66.9% | [15] 74.6% | [16] 26.4% | [17] 92.1% | [18] 104% | [19] 90.6%

CCCCN(CCCC)CCCCCCCCC(O)c1cc2ccccc2c2ccccc12 (centres undefined)
inactive: [1] 40.8% | [2] 80.2% | [3] 84.5% | [4] 76.7% | [5] 54.2% | [6] 39.1% | [7] 56.8% | [8] 67.3% | [9] 44.1% | [10] 69.7% | [11] 22.6% | [12] 76.8% | [13] 56.2% | [14] 65.9% | [15] 77.5% | [16] 74.6% | [17] 91.4% | [18] 45.7% | [19] 34.6%

Fc1ccc(-c2nnc(-c3c(-c4ccc(F)cc4)nc4ccccn34)o2)cc1
active: [16] -10.1%
inactive: [1] 69% | [2] 84.2% | [3] 105% | [4] 78.5% | [5] 70% | [6] 25.9% | [7] 72.4% | [8] 88.2% | [9] 79.5% | [10] 92.1% | [11] 87.2% | [12] 120% | [13] 78.9% | [20] 85.9% | [15] 88.7% | [17] 85.1% | [18] 116% | [19] 98.5%
